{
  "source": "PubChem BioAssay (NCATS)",
  "note": "“And” between values parts separate entries of the source, which are not always exact repeats. Equal values may be shown once. Inconclusive results are not listed. Where a call stands in place of a potency, no number is given. A structure can be active in one record and inactive in another. Unmarked numbers belong to inactive results. The source made the active and inactive calls. Calls come from the whole dose curve; as a rule, active = well fitted inhibition curve with a large enough effect; inconclusive = small, poorly fitted or top-dose-only effect; inactive = flat fitted curve, though single readings scatter. Note: nearly all actives have a fitted effect of over 60% in size. Potency is the fitted concentration of half-maximal effect.",
  "data": [
    {"system": "TAB109", "test": "qHTS profiling for inhibitors of Plasmodium falciparum proliferation (AID 504749)", "details": "P. falciparum in erythrocytes, SYBR Green DNA, 72 h; series mostly up to 28.7 µM", "in_short": "(§1)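 SYBR Green fluorescence of parasite DNA, read after lysis and overnight dark incubation, measured growth over 72 h in erythrocyte culture at 0.3% parasitemia and 2.5% hematocrit. Data normalised to DMSO and 0.29 uM artemisinin, with plate-drift correction.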", "values": [
      {"smiles": "C=C(C)[C@H]1CN[C@H](C(=O)O)[C@H]1CC(=O)O", "Potency": "inactive"},
      {"smiles": "CN1C(=O)CCS(=O)(=O)C1c1ccc(Cl)cc1", "note": "(stereo not given)", "Potency": "inactive"},
      {"smiles": "CNC(C)(C)Cc1ccccc1", "Potency": "inactive"},
      {"smiles": "O=C(O)CCCc1ccc(N(CCCl)CCCl)cc1", "Potency": "inactive"},
      {"smiles": "NNc1ccccc1", "Potency": "inactive"},
      {"smiles": "NC(=O)c1cc([N+](=O)[O-])cc([N+](=O)[O-])c1", "Potency": "inactive"},
      {"smiles": "O=C1OC(c2ccc(O)c(S(=O)(=O)O)c2)(c2ccc(O)c(S(=O)(=O)O)c2)c2c(Br)c(Br)c(Br)c(Br)c21", "Potency": "inactive"},
      {"smiles": "CCCCCCCCCC(=O)O[C@H]1CC[C@H]2[C@@H]3CCC4=CC(=O)CC[C@@H]4[C@H]3CC[C@]12C", "Potency": "inactive"},
      {"smiles": "O=c1[nH]oc2c1CCNC2", "Potency": "inactive"},
      {"smiles": "O=P1(N(CCCl)CCCl)NCCCO1", "note": "(stereo not given)", "Potency": "inactive"},
      {"smiles": "Oc1ccc(Cl)cc1", "Potency": "inactive"},
      {"smiles": "CC(C)c1cccc(C(C)C)c1O", "Potency": "inactive"},
      {"smiles": "CCOC(=O)CC(SP(=S)(OC)OC)C(=O)OCC", "note": "(stereo not given)", "Potency": "inactive"}
    ]},
    {"system": "TAB113", "test": "qHTS profiling for inhibitors of Plasmodium falciparum proliferation (AID 504749)", "details": "P. falciparum in erythrocytes, SYBR Green DNA, 72 h; series mostly up to 28.7 µM", "in_short": "as §1", "values": [
      {"smiles": "C=C(C)[C@H]1CN[C@H](C(=O)O)[C@H]1CC(=O)O", "Potency": "inactive"},
      {"smiles": "CN1C(=O)CCS(=O)(=O)C1c1ccc(Cl)cc1", "note": "(stereo not given)", "Potency": "inactive"},
      {"smiles": "CNC(C)(C)Cc1ccccc1", "Potency": "inactive"},
      {"smiles": "O=C1c2ccccc2C(=O)C1C(=O)C(c1ccccc1)c1ccccc1", "Potency": "inactive"},
      {"smiles": "O=C(O)CCCc1ccc(N(CCCl)CCCl)cc1", "Potency": "inactive"},
      {"smiles": "NNc1ccccc1", "Potency": "inactive"},
      {"smiles": "NC(=O)c1cc([N+](=O)[O-])cc([N+](=O)[O-])c1", "Potency": "inactive"},
      {"smiles": "O=C1OC(c2ccc(O)c(S(=O)(=O)O)c2)(c2ccc(O)c(S(=O)(=O)O)c2)c2c(Br)c(Br)c(Br)c(Br)c21", "Potency": "inactive"},
      {"smiles": "CCCCCCCCCC(=O)O[C@H]1CC[C@H]2[C@@H]3CCC4=CC(=O)CC[C@@H]4[C@H]3CC[C@]12C", "Potency": "inactive"},
      {"smiles": "O=c1[nH]oc2c1CCNC2", "Potency": "inactive"},
      {"smiles": "O=P1(N(CCCl)CCCl)NCCCO1", "note": "(stereo not given)", "Potency": "inactive"},
      {"smiles": "Oc1ccc(Cl)cc1", "Potency": "inactive"},
      {"smiles": "CC(C)c1cccc(C(C)C)c1O", "Potency": "inactive"},
      {"smiles": "CCOC(=O)CC(SP(=S)(OC)OC)C(=O)OCC", "note": "(stereo not given)", "Potency": "inactive"}
    ]},
    {"system": "TAB165", "test": "qHTS profiling for inhibitors of Plasmodium falciparum proliferation (AID 504749)", "details": "P. falciparum in erythrocytes, SYBR Green DNA, 72 h; series mostly up to 28.7 µM", "in_short": "as §1", "values": [
      {"smiles": "C=C(C)[C@H]1CN[C@H](C(=O)O)[C@H]1CC(=O)O", "Potency": "inactive"},
      {"smiles": "CN1C(=O)CCS(=O)(=O)C1c1ccc(Cl)cc1", "note": "(stereo not given)", "Potency": "inactive"},
      {"smiles": "CNC(C)(C)Cc1ccccc1", "Potency": "inactive"},
      {"smiles": "O=C1c2ccccc2C(=O)C1C(=O)C(c1ccccc1)c1ccccc1", "Potency": "inactive"},
      {"smiles": "O=C(O)CCCc1ccc(N(CCCl)CCCl)cc1", "Potency": "inactive"},
      {"smiles": "NNc1ccccc1", "Potency": "inactive"},
      {"smiles": "NC(=O)c1cc([N+](=O)[O-])cc([N+](=O)[O-])c1", "Potency": "inactive"},
      {"smiles": "CC(C)(C)NCC(O)c1cc(Cl)c(N)c(C(F)(F)F)c1", "note": "(stereo not given)", "Potency": "7.94 µM (active)"},
      {"smiles": "O=C1OC(c2ccc(O)c(S(=O)(=O)O)c2)(c2ccc(O)c(S(=O)(=O)O)c2)c2c(Br)c(Br)c(Br)c(Br)c21", "Potency": "inactive"},
      {"smiles": "CCCCCCCCCC(=O)O[C@H]1CC[C@H]2[C@@H]3CCC4=CC(=O)CC[C@@H]4[C@H]3CC[C@]12C", "Potency": "inactive"},
      {"smiles": "O=c1[nH]oc2c1CCNC2", "Potency": "inactive"},
      {"smiles": "O=P1(N(CCCl)CCCl)NCCCO1", "note": "(stereo not given)", "Potency": "inactive"},
      {"smiles": "Oc1ccc(Cl)cc1", "Potency": "inactive"},
      {"smiles": "CC(C)c1cccc(C(C)C)c1O", "Potency": "inactive"},
      {"smiles": "CCOC(=O)CC(SP(=S)(OC)OC)C(=O)OCC", "note": "(stereo not given)", "Potency": "inactive"}
    ]},
    {"system": "W2", "test": "qHTS profiling for inhibitors of Plasmodium falciparum proliferation (AID 504749)", "details": "P. falciparum in erythrocytes, SYBR Green DNA, 72 h; series mostly up to 28.7 µM", "in_short": "as §1", "values": [
      {"smiles": "C=C(C)[C@H]1CN[C@H](C(=O)O)[C@H]1CC(=O)O", "Potency": "inactive"},
      {"smiles": "CNC(C)(C)Cc1ccccc1", "Potency": "inactive"},
      {"smiles": "O=C1c2ccccc2C(=O)c2ccccc21", "Potency": "6.75 µM (active)"},
      {"smiles": "CC(C)(C)NCC(O)c1cc(Cl)c(N)c(C(F)(F)F)c1", "note": "(stereo not given)", "Potency": "5.36 µM (active)"},
      {"smiles": "O=C1OC(c2ccc(O)c(S(=O)(=O)O)c2)(c2ccc(O)c(S(=O)(=O)O)c2)c2c(Br)c(Br)c(Br)c(Br)c21", "Potency": "inactive"},
      {"smiles": "C=CCN1C[C@H](C)N([C@H](c2ccc(C(=O)N(CC)CC)cc2)c2cccc(OC)c2)C[C@H]1C", "Potency": "15.1 µM (active)"},
      {"smiles": "O=c1[nH]oc2c1CCNC2", "Potency": "inactive"},
      {"smiles": "O=P1(N(CCCl)CCCl)NCCCO1", "note": "(stereo not given)", "Potency": "inactive"},
      {"smiles": "Oc1ccc(Cl)cc1", "Potency": "inactive"},
      {"smiles": "CC(C)c1cccc(C(C)C)c1O", "Potency": "inactive"},
      {"smiles": "CCOC(=O)CC(SP(=S)(OC)OC)C(=O)OCC", "note": "(stereo not given)", "Potency": "inactive"}
    ]},
    {"system": "CRL-7250", "test": "Cytotoxic Profiling of Annotated Libraries Using Quantitative High-Throughput Screening (AID 1296008)", "details": "Five cell lines viability, CellTiter-Glo ATP luminescence, 48-72 h; max response: stronger effect = lower value", "in_short": "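Cytotoxicity was measured as CellTiter-Glo ATP luminescence, read after 10 min at room temperature. Compound treatment of the cells lasted 48 or 72 hr at 37 degrees Celsius in a qHTS format.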", "values": [
      {"smiles": "Nc1ccccc1", "max response": "-1.03%"},
      {"smiles": "CC(C)N(CCC(C(N)=O)(c1ccccc1)c1ccccn1)C(C)C", "note": "(stereo not given)", "max response": "-4.51%", "outcome": "inactive"},
      {"smiles": "C=C(C)[C@H]1CN[C@H](C(=O)O)[C@H]1CC(=O)O", "max response": "1.07%"},
      {"smiles": "CN1C(=O)CCS(=O)(=O)C1c1ccc(Cl)cc1", "note": "(stereo not given)", "max response": "-0.906% and -1.81%"},
      {"smiles": "CNC(C)(C)Cc1ccccc1", "max response": "-3%"},
      {"smiles": "CC1(C)C(C=C(Cl)Cl)C1C(=O)OC(C#N)c1cccc(Oc2ccccc2)c1", "note": "(stereo not given)", "max response": "2.32%"},
      {"smiles": "O=C1c2ccccc2C(=O)c2ccccc21", "max response": "-3.19%"},
      {"smiles": "O=C1c2ccccc2C(=O)C1C(=O)C(c1ccccc1)c1ccccc1", "max response": "3.94%"},
      {"smiles": "C[C@]12CC[C@@H]3c4ccc(OC(=O)N(CCCl)CCCl)cc4CC[C@H]3[C@@H]1CC[C@@H]2OP(=O)(O)O", "Potency": "10.5 µM (active)", "outcome": "inactive"},
      {"smiles": "COC(=O)[C@@H](N)CCCN/C(N)=N/[N+](=O)[O-]", "outcome": "inactive"},
      {"smiles": "CCC1(c2ccc(N)cc2)CCC(=O)NC1=O", "note": "(stereo not given)", "max response": "1.43% and -1.25%"},
      {"smiles": "O=C(O)CCCc1ccc(N(CCCl)CCCl)cc1", "outcome": "inactive"},
      {"smiles": "NNc1ccccc1", "outcome": "inactive"},
      {"smiles": "CCc1cc2c(s1)-n1c(C)nnc1CN=C2c1ccccc1Cl", "outcome": "inactive"},
      {"smiles": "NC(=O)c1cc([N+](=O)[O-])cc([N+](=O)[O-])c1", "outcome": "inactive"},
      {"smiles": "COP(=S)(OC)Oc1cc(Cl)c(Cl)cc1Cl", "max response": "-8.37%"},
      {"smiles": "c1ccc(CN2CCNCC2)cc1", "max response": "3.96%"},
      {"smiles": "C[N+]1(CCF)[C@@H]2CC[C@H]1CC(OC(=O)C(O)(c1ccccc1)c1ccccc1)C2", "note": "(stereo not given in full)", "outcome": "inactive"},
      {"smiles": "CCN(CCO)CCn1c(Cc2ccccc2)nc2c1c(=O)n(C)c(=O)n2C", "max response": "-2.16%"},
      {"smiles": "O=C(O)/C=C\\C(=O)O", "max response": "-1.31%"},
      {"smiles": "CC(C)(C)NCC(O)c1cc(Cl)c(N)c(C(F)(F)F)c1", "note": "(stereo not given)", "outcome": "inactive"},
      {"smiles": "O=C1OC(c2ccc(O)c(S(=O)(=O)O)c2)(c2ccc(O)c(S(=O)(=O)O)c2)c2c(Br)c(Br)c(Br)c(Br)c21", "max response": "-1.01%"},
      {"smiles": "C=CCN1C[C@H](C)N([C@H](c2ccc(C(=O)N(CC)CC)cc2)c2cccc(OC)c2)C[C@H]1C", "max response": "0.0318%", "outcome": "inactive"},
      {"smiles": "CCCCCCCCCC(=O)O[C@H]1CC[C@H]2[C@@H]3CCC4=CC(=O)CC[C@@H]4[C@H]3CC[C@]12C", "outcome": "inactive"},
      {"smiles": "CCCCCN(C)CCC(O)(P(=O)(O)O)P(=O)(O)O", "max response": "-0.0055%"},
      {"smiles": "CC(NC(C)(C)C)C(=O)c1cccc(Cl)c1", "note": "(stereo not given)", "max response": "-10.7%", "outcome": "inactive"},
      {"smiles": "O=c1[nH]oc2c1CCNC2", "max response": "-16.5%"},
      {"smiles": "CC(=O)OCC1=C(C(=O)O)N2C(=O)[C@@H](N)[C@H]2SC1", "max response": "-3.91%", "outcome": "inactive"},
      {"smiles": "O=P1(N(CCCl)CCCl)NCCCO1", "note": "(stereo not given)", "max response": "-3.83% and -4.06%"},
      {"smiles": "COc1ccc2c3c1O[C@H]1[C@H](O)CC[C@H]4[C@@H](C2)N(C)CC[C@@]341", "outcome": "inactive"},
      {"smiles": "CN1CC[C@]23c4c5ccc(O)c4O[C@H]2[C@@H](O)CC[C@H]3[C@H]1C5", "outcome": "inactive"},
      {"smiles": "COc1cc(OC)c(OC)cc1C=O", "max response": "-7.23% and -7.54%"},
      {"smiles": "Oc1ccc(Cl)cc1", "max response": "-6.01%"},
      {"smiles": "CC(C)c1cccc(C(C)C)c1O", "max response": "-8.58% and -1.5%"},
      {"smiles": "CNCC(=O)c1ccc(O)c(O)c1", "max response": "0.325%"},
      {"smiles": "CCOC(=O)CC(SP(=S)(OC)OC)C(=O)OCC", "note": "(stereo not given)", "max response": "-3.52%", "outcome": "inactive"}
    ]}
  ]
}
